About 79,000 compounds went through this panel and 15% of them were active in at least one assay; those are over-represented in the sample as a whole. Values without a mark were called inactive. Activity calls are given as the source filed them. Cut-off read from the data, not from the text of the source: active = growth inhibition above about 70%; inactive = the rest.
Legend:
[1] = NCI Yeast Anticancer Drug Screen. Data for the rad50 strain (AID 155);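 note: 0% = growth of vehicle-only cultures of the same strain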; details: S. cerevisiae rad50 strain growth inhibition; at 50.0 µM; stronger effect = higher value
Summary of the method: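 Genetically altered yeast (DNA repair pathway); compound treatment; growth inhibition vs vehicle ctrl.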

[2] = NCI Yeast Anticancer Drug Screen. Data for the mec2-1 strain (AID 157); details: S. cerevisiae mec2-1 strain, at 50.0 µM, stronger effect = higher value
Summary of the method: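 Yeast mec2-1 mutant treated with compound. Readout: growth inhibition vs vehicle controls.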

[3] = NCI Yeast Anticancer Drug Screen. Data for the sgs1 mgt1 strain (AID 161);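 note: 0% = growth of cultures given vehicle only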; details: S. cerevisiae sgs1 mgt1 strain, at 50.0 µM, stronger effect = higher value
Summary of the method: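 Genetically altered yeast, compound exposure, growth inhibition relative to vehicle.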

[4] = NCI Yeast Anticancer Drug Screen. Data for the cln2 rad14 strain (AID 165);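 note: 0% = growth equal to vehicle treated cultures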; details: S. cerevisiae cln2 rad14 strain, at 50.0 µM, stronger effect = higher value
Summary of the method: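 cln2 rad14 yeast strain; compound exposure; growth inhibition read vs vehicle controls.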

[5] = NCI Yeast Anticancer Drug Screen. Data for the bub3 strain (AID 167); details: S. cerevisiae bub3 mutant strain, at 50.0 µM, stronger effect = higher value
Summary of the method: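 Yeast carrying a defined mutation is treated with each compound, and growth is compared with that of vehicle-exposed cells to give inhibition.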

[6] = NCI Yeast Anticancer Drug Screen. Data for the mlh1 rad18 strain (AID 175); details: S. cerevisiae mlh1 rad18 strain growth inhibition; at 50.0 µM; stronger effect = higher value
Summary of the method: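 Yeast w/ defined DNA-repair lesions; compound exposure; growth vs vehicle controls → % inhibition.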

Row | SMILES | growth inhibition [1] | growth inhibition [2] | growth inhibition [3] | growth inhibition [4] | growth inhibition [5] | growth inhibition [6]
1 | COC(=O)c1sc2c(=O)c(C(=O)OC)c(C(=O)OC)sc2c(=O)c1C(=O)OC | 23.1% | 27.4% | 54.3% | -1.1% | 50.9% | 38.6%
2 | C[N+](C)(C)CC(=O)NN | 10.1% | -0.8% | -21.7% | -17.6% | -18% | 38.6%
3 | COC(=O)CCC(=O)NC1=C(NCc2ccccc2)C(=O)c2ccccc2C1=O | 26.8% | 12.8% | 31.1% | 36% | 38.9% | 13.6%
4 | COc1ccc(C(O)(c2ccccc2)c2nccc3ccccc23)cc1 (configuration not stated) | 6.6% | 3.75% | 30.4% | 1.45% | 10.3% | -9.4%
5 | NC(=O)NN/C=C(/C=Nc1ccccc1)[N+](=O)[O-] | 17.4% | 7.35% | 1.2% | 5.35% | 6.55% | 0.95%
6 | CCCCCCCCC/C=C1\CCC(CN2CCOCC2)C1=O (configuration not stated) | 89% (active) | 92.8% (active) | 90.3% (active) | 89.6% (active) | 88.8% (active) | 88% (active)
7 | CCOC(=O)C1CC1OCc1ccccc1 (configuration not stated) | -0.2% | 11.7% | 4.9% | -15.9% | 4% | 5.3%
8 | O=C(O)CNC(CO)(CO)CO | -55% | -60.8% | -36% | -19.8% | -10.8% | -43%
9 | O=C1CCCCCCCC(=O)Nc2ccc3nc4ccccc4c(c3c2)SCCCCCCCCCCCCSc2c3ccccc3nc3ccc(cc23)N1 | -9.85% | -6.5% | -20.9% | -9.15% | -3.2% | -10.3%
10 | CCC(O)C(C)C(O)CC (configuration not stated) | 7.9% | 14.7% | 2.6% | 13.3% | 13.2% | 17.5%
11 | NC(=S)c1cc[n+]([O-])cc1 | 8.65% | 2.55% | 5.4% | -11.2% | -7.2% | -3.8%
12 | O=S(=O)(/C=C/c1ccc(Cl)cc1Cl)Cc1ccccc1CS(=O)(=O)/C=C/c1ccc(Cl)cc1Cl | 4.85% | 5.3% | -27.6% | -20.8% | 6.95% | -9.15%
13 | O=S(=O)(O)c1cccc2c1oc1ccccc12 | 8.85% | -37.4% | -3.75% | 19% | -10.1% | -19%
14 | CCCCCCCCCCCCCCCCCC(=O)OCC([N+](=O)[O-])([N+](=O)[O-])[N+](=O)[O-] | -9.3% | -1.3% | -5.3% | -19% | -26.1% | 1.9%
15 | Cc1cccc(NC(=O)Nc2ccccc2Cl)c1C | 11.2% | 5.15% | 0.65% | -3.65% | -2.3% | -9.45%
16 | Nc1ncnc2c1ncn2C[c-]1[c-][c-][c-][c-]1.[Fe].[c-]1[c-][c-][cH-][c-]1 | -4.95% | -23.8% | -11.9% | -40.7% | -15.7% | -8.8%
17 | CCOC(=O)C(CC(Nc1ccccc1)(c1ccccc1)c1ccccc1)c1ccccc1 (configuration not stated) | 21.9% | -8.3% | 4.65% | -35.5% | -3.45% | -0.65%
18 | Cc1cc(=O)[nH]c(NN2C(Cl)C(=O)C2c2cccc([N+](=O)[O-])c2)n1 (configuration not stated) | 18.1% | -32.5% | -0.3% | -7.1% | -7.45% | -33.6%
19 | CCCCCC(=O)/C=C/Sc1n[nH]c(=O)[nH]c1=O | 60.5% | 41.1% | 64.2% | 27.9% | 55% | 62.1%

Row | SMILES | growth inhibition [1] | growth inhibition [2] | growth inhibition [3] | growth inhibition [4] | growth inhibition [5] | growth inhibition [6]
20 | O=C1CC2[C@@H](N3CCCC3)CCC(N1Cc1ccccc1)C2(O)O (some centres not stated) | -6.75% | -38% | 1.2% | -4.05% | -19.8% | 3.25%
21 | COC(=O)NC1=Nc2ccccc2N(C(=O)Oc2ccccc2)S1 | 7.8% | 0.6% | 26.4% | 23.6% | 83.2% (active) | 33.9%
22 | OCCOCn1nc(-c2ccccc2)nc1-c1cnccn1 | -13.4% | -4.55% | -20.3% | -27.9% | -38.1% | -24.1%
23 | Oc1ccc(Br)cc1C(c1ccc2c(c1)OCO2)N1CCOCC1 (configuration not stated) | 8.65% | 14.3% | -7.8% | 14.4% | 1.45% | 15.5%
24 | Cc1ccc(O)c(C=O)c1 | -31.1% | -42.1% | -7.65% | 11.7% | -25.7% | -6.8%
25 | CCOC(=O)/C=C/CC1CCNC1 (configuration not stated) | -22.8% | -2.6% | -13.4% | -52% | -1.5% | -6%
26 | CCN(CC)CCOC(=O)c1ccc(NC(=O)OCCC(C)(C)CCOC(=O)Nc2ccc(C(=O)OCCN(CC)CC)cc2)cc1 | 6.85% | -18.4% | -9.25% | -23.6% | 8.25% | 16.2%
27 | O=C1C2C=CC(n3[nH]c(=O)n(Cc4ccccc4)c3=O)CC2C(=O)N1c1ccc(Br)cc1 (configuration not stated) | -3.8% | 3.8% | 3.1% | -30.4% | 4.15% | 2%
28 | CCOC(=O)C(Cc1ccc(OC)c(C)c1)(NC(C)=O)C(=O)OCC | -0.3% | 5.1% | -3.45% | -14.2% | 3.85% | 6.4%
29 | C(=C\c1ccco1)/c1ccco1 | 25.1% | 11.2% | 12.3% | 9.85% | -20.9% | -25.9%
30 | C=C(C(=O)O)C(=O)O | -14.4% | -3.6% | -2.2% | 4.35% | 2% | -4.7%
31 | O=C(COCC(=O)N/N=C/c1ccc(O)cc1)N/N=C/c1ccc(O)cc1 | -10.4% | 22.2% | 31.8% | -11.9% | 18.1% | 26.3%
32 | CCOC(=O)c1ccc(N2C(C#N)c3ccccc3OC2c2ccccc2O)cc1 (configuration not stated) | 5.5% | 2.25% | 15.6% | -19.5% | 1.3% | 21.4%
33 | CN1C(=O)NC(C)(CCOCc2ccccc2)C1=O (configuration not stated) | 8.85% | 0.45% | 0.25% | -1.25% | 6.65% | 8.65%
34 | C[P+](C)(C)c1ccccc1 | -16.6% | 4% | 4.95% | -22.2% | 3.15% | -3.7%
35 | C=C1OC(C2CCCCC2)=C(C(=O)OCC)C1C (configuration not stated) | -9.6% | -17.2% | -39% | -21.1% | 1.9% | -9.45%
36 | C#CCN | 9.25% | 2% | 2.8% | 3.75% | 8.05% | -12.7%
37 | CCOCCn1c(=O)cc(C)c2ccccc21 | -20.3% | 1.6% | -16.8% | -41.3% | 14.2% | -13.7%

— PubChem BioAssay (NCI)
